# The source made the active and inactive calls.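 Rule for the calls: active = compounds whose fitted half-maximal concentration for lowering the signal is under 100 µM; inactive = the rest.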
# Assay: fluorescence change in empty-vector K562 cells, dose response, counter-screen for ABCB6 inhibitor project, cell-based, flow cytometry, cherry pick set 1 (AID 623957)
# Details: K562 vector-only cells, 1 h; series mostly up to 100 µM
row,Compound,outcome
1,CCN(CC)S(=O)(=O)c1cccc(-n2c(O)c(C=Nc3ccccc3C(=O)O)c3ccccc3c2=O)c1,inactive
2,COCCCNC(=O)CCc1nnc2ccc(N3CCC(C)CC3)nn12,inactive
3,COC(=O)c1ccc(NC(=O)c2nc(S(=O)(=O)Cc3cccc(C)c3)ncc2Cl)cc1,inactive
4,CCOC(=O)N1CCN(CC(=O)Nc2ccc(C)cc2)CC1,inactive
5,COC(=O)C(NC(=O)CCc1nnc2ccc(N3CCCCC3)nn12)C(C)C (stereo not drawn),inactive
6,O=C(Nc1ccc(F)cc1)c1nc(S(=O)(=O)Cc2ccccc2)ncc1Cl,inactive
7,CCOCCCNC(=O)CCc1nnc2ccc(N3CCCCC3)nn12,inactive
8,CCN(CC)CCNC(=O)CCc1nnc2ccc(N3CCC(C)CC3)nn12,inactive
9,CCOC(=O)C(C)NC(=O)CCc1nnc2ccc(N3CCC(C)CC3)nn12 (stereo not drawn),inactive
10,CCOC(=O)CNC(=O)CCc1nnc2ccc(N3CCC(C)CC3)nn12,inactive
11,CCOC(=O)C1CCN(C(=O)CCc2nnc3ccc(N4CCN(C)CC4)nn23)CC1,inactive
12,Cc1cccc(NC(=O)c2nc(S(=O)(=O)Cc3ccccc3)ncc2Cl)c1,inactive
13,O=C(CCc1nnc2ccc(N3CCC4(CC3)OCCO4)nn12)N1CCCCC1,inactive
